{
  "source": "the supplement of paper PMC10849652",
  "note": "Of roughly 7,900 targets only a part is listed; those with a hit were picked by preference. About 0.6% of all pairs of compound and target were hits.",
  "data": [
    {"compound": "C1=CC=C(C=C1)[C@H](COC2=CC3=C(C=C2)NC(=O)N3)NC(=O)C4=CC=CN(C4=O)CC5=CC(=C(C=C5)F)F", "assay": "log2 fold change, soluble protein after heating vs DMSO (PISA); higher = thermal stabilisation; K562 cells, 10 uM, 30 min; active = over 0.2 and 3.5 SD of the protein, either way, in both replicates (recomputed)", "method_in_brief": "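Quantification of soluble protein used TMTpro 16plex LC-MS/MS, with channel sums equalised. Samples were the supernatant after 21,000xg for 90 min of pooled aliquots from K562 cells (2×10^6 cells/mL) treated with 10 μM compound for 30 min, heated for 3 min over 48°C-58°C, and extracted in PBS with 0.5% NP-40 at 4°C. Values, from duplicates, describe thermal stability against control samples on a log2 fold-change scale.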", "values": [
      {"target": "VTI1A (UniProt Q96AJ9)", "log2 fold change": "0.032 (inactive)"},
      {"target": "WASHC2A (UniProt Q641Q2)", "log2 fold change": "-0.006 (inactive)"},
      {"target": "TMEM219 (UniProt Q86XT9)", "sequence (Q86XT9 whole entry, looked up)": "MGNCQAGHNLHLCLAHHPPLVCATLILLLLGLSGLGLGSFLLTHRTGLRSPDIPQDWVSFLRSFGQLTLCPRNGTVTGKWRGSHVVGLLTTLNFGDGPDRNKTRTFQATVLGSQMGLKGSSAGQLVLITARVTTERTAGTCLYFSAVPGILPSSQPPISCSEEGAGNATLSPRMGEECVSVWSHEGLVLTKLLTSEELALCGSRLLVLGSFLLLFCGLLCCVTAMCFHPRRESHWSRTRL", "log2 fold change": "0.066 (inactive)"},
      {"target": "UCHL5 isoform 3 (UniProt Q9Y5K5)", "sequence (Q9Y5K5 whole entry, looked up)": "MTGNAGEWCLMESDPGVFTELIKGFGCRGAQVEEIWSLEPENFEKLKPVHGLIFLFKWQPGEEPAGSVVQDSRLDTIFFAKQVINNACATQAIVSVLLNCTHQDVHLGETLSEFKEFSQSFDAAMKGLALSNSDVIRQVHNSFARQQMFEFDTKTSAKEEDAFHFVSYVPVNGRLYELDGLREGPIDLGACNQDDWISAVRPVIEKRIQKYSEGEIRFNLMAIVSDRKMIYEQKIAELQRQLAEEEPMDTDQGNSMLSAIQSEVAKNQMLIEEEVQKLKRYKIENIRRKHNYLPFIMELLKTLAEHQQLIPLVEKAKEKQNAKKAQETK", "log2 fold change": "0.021 (inactive)"},
      {"target": "WDR4 (UniProt P57081)", "sequence (P57081 whole entry, looked up)": "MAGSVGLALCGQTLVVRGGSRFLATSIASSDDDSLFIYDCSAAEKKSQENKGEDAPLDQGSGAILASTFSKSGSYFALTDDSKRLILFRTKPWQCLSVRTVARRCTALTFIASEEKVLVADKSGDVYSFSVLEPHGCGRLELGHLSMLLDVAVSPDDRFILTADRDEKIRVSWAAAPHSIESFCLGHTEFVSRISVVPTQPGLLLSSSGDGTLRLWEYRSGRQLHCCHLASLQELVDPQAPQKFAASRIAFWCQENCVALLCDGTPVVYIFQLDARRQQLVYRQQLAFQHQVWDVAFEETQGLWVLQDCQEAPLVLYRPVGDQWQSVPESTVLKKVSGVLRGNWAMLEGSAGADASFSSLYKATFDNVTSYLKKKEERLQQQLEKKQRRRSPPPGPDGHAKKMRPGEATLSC", "log2 fold change": "-0.074 (inactive)"},
      {"target": "WDHD1 (UniProt O75717)", "log2 fold change": "-0.014 (inactive)"},
      {"target": "TMEM223 (UniProt A0PJW6)", "sequence (A0PJW6 whole entry, looked up)": "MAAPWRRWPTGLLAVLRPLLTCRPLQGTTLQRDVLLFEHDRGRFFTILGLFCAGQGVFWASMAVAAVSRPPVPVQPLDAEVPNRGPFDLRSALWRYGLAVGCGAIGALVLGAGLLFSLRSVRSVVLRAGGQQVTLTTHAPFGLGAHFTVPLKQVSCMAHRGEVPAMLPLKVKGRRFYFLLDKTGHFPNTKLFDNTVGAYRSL", "log2 fold change": "0.069 (inactive)"},
      {"target": "VPS37A (UniProt Q8NEZ2)", "sequence (Q8NEZ2 whole entry, looked up)": "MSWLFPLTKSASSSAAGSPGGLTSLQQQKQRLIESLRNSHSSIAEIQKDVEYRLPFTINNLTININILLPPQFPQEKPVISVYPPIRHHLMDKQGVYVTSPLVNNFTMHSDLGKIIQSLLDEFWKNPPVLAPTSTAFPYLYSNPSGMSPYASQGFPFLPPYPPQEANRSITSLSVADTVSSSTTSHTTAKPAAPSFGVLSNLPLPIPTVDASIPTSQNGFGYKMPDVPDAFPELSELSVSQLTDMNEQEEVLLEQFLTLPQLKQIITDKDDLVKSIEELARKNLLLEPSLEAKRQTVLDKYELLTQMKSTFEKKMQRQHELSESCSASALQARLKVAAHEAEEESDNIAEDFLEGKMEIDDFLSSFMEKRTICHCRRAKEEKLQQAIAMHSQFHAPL", "log2 fold change": "-0.076 (inactive)"},
      {"target": "TUBAL3 (UniProt A6NHL2)", "log2 fold change": "-0.196 (inactive)"},
      {"target": "VPS52 (UniProt Q8N1B4)", "log2 fold change": "0.068 (inactive)"},
      {"target": "TMEM120A (UniProt Q9BXJ8)", "sequence (Q9BXJ8 whole entry, looked up)": "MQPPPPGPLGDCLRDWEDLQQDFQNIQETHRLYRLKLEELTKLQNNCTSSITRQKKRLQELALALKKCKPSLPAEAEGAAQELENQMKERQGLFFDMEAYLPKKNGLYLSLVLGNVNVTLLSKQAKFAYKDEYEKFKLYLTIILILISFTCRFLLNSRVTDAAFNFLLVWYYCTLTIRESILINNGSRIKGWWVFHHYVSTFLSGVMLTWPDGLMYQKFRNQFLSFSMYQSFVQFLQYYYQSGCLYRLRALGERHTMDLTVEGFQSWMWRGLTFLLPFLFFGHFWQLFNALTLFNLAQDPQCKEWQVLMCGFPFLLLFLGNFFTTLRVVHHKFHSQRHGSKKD", "log2 fold change": "-0.126 (inactive)"},
      {"target": "VKORC1 (UniProt Q9BQB6)", "log2 fold change": "-0.058 (inactive)"},
      {"target": "VAMP7 (UniProt P51809)", "sequence (P51809 whole entry, looked up)": "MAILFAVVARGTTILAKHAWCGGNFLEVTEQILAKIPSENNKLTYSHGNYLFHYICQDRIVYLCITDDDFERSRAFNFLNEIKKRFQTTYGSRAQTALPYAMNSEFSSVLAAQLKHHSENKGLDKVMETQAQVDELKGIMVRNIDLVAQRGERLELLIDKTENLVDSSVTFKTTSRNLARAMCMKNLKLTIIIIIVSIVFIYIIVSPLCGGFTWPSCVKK", "log2 fold change": "0.007 (inactive)"},
      {"target": "UBXN8 (UniProt O00124)", "log2 fold change": "0.3 (inactive)"},
      {"target": "TRMT61A (UniProt Q96FX7)", "sequence (Q96FX7 whole entry, looked up)": "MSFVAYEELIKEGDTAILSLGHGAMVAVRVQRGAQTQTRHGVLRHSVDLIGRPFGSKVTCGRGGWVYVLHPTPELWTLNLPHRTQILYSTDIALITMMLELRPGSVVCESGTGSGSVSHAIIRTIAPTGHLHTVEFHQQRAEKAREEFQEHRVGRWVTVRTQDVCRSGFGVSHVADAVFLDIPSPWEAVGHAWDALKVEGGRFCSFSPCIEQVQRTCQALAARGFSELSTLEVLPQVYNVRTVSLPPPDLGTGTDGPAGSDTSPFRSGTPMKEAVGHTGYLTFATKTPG", "log2 fold change": "0.157 (inactive)"},
      {"target": "TNFRSF8 (UniProt P28908)", "log2 fold change": "0.012 (inactive)"},
      {"target": "TRAPPC11 (UniProt Q7Z392)", "log2 fold change": "0.004 (inactive)"},
      {"target": "WDR41 (UniProt Q9HAD4)", "log2 fold change": "-0.045 (inactive)"},
      {"target": "UBE2Q1 (UniProt Q7Z7E8)", "sequence (Q7Z7E8 whole entry, looked up)": "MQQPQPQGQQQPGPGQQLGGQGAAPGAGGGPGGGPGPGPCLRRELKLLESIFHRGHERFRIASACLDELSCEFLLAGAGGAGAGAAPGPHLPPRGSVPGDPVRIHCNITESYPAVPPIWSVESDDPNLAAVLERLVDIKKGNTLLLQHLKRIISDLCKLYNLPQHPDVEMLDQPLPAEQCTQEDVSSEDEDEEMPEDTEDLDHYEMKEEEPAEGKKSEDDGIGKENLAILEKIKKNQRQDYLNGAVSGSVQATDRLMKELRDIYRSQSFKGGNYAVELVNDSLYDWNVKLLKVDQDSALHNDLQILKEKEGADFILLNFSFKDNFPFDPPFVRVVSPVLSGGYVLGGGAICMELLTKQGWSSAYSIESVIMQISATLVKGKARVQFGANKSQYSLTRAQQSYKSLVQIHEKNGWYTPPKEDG", "log2 fold change": "-0.041 (inactive)"},
      {"target": "TRAM1 (UniProt Q15629)", "sequence (Q15629 whole entry, looked up)": "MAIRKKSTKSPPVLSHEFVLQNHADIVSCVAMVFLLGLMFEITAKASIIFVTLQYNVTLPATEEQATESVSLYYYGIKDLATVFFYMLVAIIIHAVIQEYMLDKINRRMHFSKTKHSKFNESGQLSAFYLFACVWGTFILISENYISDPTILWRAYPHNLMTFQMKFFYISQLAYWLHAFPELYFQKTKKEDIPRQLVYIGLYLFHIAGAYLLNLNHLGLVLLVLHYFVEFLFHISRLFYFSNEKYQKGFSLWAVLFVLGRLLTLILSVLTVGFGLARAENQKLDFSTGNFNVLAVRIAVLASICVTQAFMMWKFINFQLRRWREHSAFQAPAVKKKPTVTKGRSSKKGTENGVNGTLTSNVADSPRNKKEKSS", "log2 fold change": "-0.167 (inactive)"},
      {"target": "UBA52 (UniProt P62987)", "log2 fold change": "0.088 (inactive)"},
      {"target": "WDR4 isoform 3 (UniProt P57081)", "log2 fold change": "-0.18 (inactive)"},
      {"target": "XIAP (UniProt P98170)", "sequence (P98170 whole entry, looked up)": "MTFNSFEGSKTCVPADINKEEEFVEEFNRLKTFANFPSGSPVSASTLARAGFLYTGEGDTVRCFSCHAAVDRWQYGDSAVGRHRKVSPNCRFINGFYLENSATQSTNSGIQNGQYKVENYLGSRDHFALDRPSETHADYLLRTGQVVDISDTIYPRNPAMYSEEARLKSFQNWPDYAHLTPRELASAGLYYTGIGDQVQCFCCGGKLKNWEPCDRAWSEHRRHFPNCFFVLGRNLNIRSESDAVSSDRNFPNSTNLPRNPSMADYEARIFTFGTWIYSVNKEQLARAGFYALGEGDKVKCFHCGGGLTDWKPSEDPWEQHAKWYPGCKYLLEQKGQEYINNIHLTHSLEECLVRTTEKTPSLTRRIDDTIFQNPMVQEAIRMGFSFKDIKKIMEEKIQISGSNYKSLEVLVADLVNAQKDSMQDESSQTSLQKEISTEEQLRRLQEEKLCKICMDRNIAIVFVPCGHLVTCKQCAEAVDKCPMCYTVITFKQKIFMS", "log2 fold change": "0.05 (inactive)"},
      {"target": "TRIM23 (UniProt P36406)", "log2 fold change": "0.023 (inactive)"},
      {"target": "UFD1 isoform 1 (UniProt Q92890)", "log2 fold change": "-0.011 (inactive)"},
      {"target": "TMEM8A (UniProt Q9HCN3)", "log2 fold change": "0.017 (inactive)"},
      {"target": "TRIM4 (UniProt Q9C037)", "log2 fold change": "-0.049 (inactive)"},
      {"target": "TMEM161B (UniProt Q8NDZ6)", "sequence (Q8NDZ6 whole entry, looked up)": "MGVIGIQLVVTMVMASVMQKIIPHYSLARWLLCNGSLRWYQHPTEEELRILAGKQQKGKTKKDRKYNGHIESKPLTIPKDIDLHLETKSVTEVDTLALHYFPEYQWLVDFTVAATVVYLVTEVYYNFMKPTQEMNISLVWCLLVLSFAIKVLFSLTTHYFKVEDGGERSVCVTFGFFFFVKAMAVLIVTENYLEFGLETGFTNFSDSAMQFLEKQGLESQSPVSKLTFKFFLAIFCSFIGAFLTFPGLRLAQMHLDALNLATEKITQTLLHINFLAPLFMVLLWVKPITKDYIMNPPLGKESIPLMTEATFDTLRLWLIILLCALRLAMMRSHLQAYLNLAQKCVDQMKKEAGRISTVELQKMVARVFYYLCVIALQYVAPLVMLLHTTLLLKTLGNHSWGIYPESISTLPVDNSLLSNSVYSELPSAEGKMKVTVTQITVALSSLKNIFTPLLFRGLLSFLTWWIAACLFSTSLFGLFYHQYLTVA", "log2 fold change": "-0.076 (inactive)"},
      {"target": "USP48 (UniProt Q86UV5)", "log2 fold change": "0 (inactive)"},
      {"target": "TNPO1 (UniProt Q92973)", "log2 fold change": "-0.017 (inactive)"},
      {"target": "UHRF1BP1 (UniProt Q6BDS2)", "log2 fold change": "-0.01 (inactive)"},
      {"target": "TMEM87B (UniProt Q96K49)", "sequence (Q96K49 whole entry, looked up)": "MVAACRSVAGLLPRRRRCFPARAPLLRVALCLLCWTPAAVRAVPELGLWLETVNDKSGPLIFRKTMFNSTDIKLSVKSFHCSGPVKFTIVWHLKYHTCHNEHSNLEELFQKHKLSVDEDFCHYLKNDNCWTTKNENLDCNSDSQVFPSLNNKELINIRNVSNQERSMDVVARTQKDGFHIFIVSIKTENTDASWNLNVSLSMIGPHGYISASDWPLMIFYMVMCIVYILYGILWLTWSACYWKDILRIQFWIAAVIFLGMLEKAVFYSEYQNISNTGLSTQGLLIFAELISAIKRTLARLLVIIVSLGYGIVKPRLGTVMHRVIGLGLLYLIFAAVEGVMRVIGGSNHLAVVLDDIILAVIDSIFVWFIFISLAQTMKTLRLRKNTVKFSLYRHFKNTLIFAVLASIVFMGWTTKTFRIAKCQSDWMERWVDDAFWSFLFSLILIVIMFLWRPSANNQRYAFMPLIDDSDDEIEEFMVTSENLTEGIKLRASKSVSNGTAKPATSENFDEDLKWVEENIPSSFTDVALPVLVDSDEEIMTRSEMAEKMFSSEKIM", "log2 fold change": "0.04 (inactive)"},
      {"target": "UBA6", "log2 fold change": "-0.018 (inactive)"},
      {"target": "WARS1 (UniProt G3V5U1)", "log2 fold change": "0.193 (inactive)"},
      {"target": "WARS1 (UniProt G3V3P2)", "log2 fold change": "0.095 (inactive)"}
    ]}
  ]
}
